From PubChem BioAssay
Values without a mark were called inactive. The rule behind the calls is not given here.

target: Pantothenate synthetase (Mycobacterium tuberculosis (strain ATCC 25618 / H37Rv)) (UniProt P9WIL5); test: Recombinant Mtb pantothenate synthetase (PanC) inhibitors, coupled enzyme, confirmatory (AID 375); conditions: coupled enzyme assay; at 10 µM, hits give high values;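 note: 0% = full reaction with vehicle and 100% = no enzyme background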
Sequence (P9WIL5 whole entry, looked up): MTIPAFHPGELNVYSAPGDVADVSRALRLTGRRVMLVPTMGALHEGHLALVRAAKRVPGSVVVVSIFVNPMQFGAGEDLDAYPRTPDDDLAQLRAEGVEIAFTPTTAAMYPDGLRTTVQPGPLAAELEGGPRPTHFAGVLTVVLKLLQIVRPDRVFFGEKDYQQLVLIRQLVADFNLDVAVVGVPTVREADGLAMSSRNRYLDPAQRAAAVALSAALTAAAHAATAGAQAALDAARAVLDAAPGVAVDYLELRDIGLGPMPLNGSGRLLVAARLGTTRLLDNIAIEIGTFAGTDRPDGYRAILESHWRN

| Structure (SMILES) | inhibition [%] |
| --- | --- |
| CCCCn1c2c(c3ccccc31)CCc1nonc1-2 | 1 |
| COc1ccc(-c2cn3c(C)c(C(=O)Nc4cc(NC(C)=O)ccc4OC)sc3n2)cc1 | 4 |
| COc1cccc(C(=O)Nc2cnc(NC(=O)c3ccco3)cc2C)c1 | 9 |
| Cc1ccc(C)c(C(=O)CC2(O)C(=O)N(C)c3ccccc32)c1 (stereo not given) | 0 |
| COc1ccc(C(=O)NCCSc2ccccn2)cc1 | 5 |
| CC1Cc2ccccc2N1C(=O)CSc1nnc2n1C(C)(C)Cc1ccccc1-2 (stereo not given) | 0 |
| Cc1c(C(=O)OCc2ccccc2)[nH]c2c1C(=O)CC(c1ccco1)C2 (stereo not given) | 1 |
| CC(C)NC(=O)CSCc1ccccc1Cl | 13 |
| O=c1oc(-c2ccco2)nc2ccccc12 | 2 |
| Cc1onc(-c2ccccc2)c1C(=O)N1CCCSC1=Nc1ccccc1 | 6 |
| Nc1nc2n(n1)C(c1cccc(Br)c1)CC(c1ccc(F)cc1)N2 (stereo not given) | 0 |
| Cc1cc2ncn(S(=O)(=O)c3ccc(S(=O)(=O)N4CCOCC4)cc3)c2cc1C | 5 |
| O=C(Nn1cnnc1)c1cc2c(s1)CCCC2 | 0 |
| Cc1cc(C)cc(NC(=O)CSc2nnc(Cc3cccn3C)n2-c2ccc(F)cc2)c1 | 6 |
| CS(=O)(=O)NCc1ccc(C(=O)NCc2ccccc2)cc1 | 4 |
| CC1CCC(NC(=O)C2(C)CCC(=O)N2Cc2cccnc2)CC1 (stereo not given) | 0 |
| Cc1ccc(NC(=O)CSc2nnc(-c3cnccn3)n2Cc2ccco2)cc1C | 0 |
| CCCC(=O)Nc1ccc(NC(=O)c2ccccc2OC)cn1 | 0 |
| CNCCCC1c2ccccc2C=Cc2ccccc21 | 0 |
| O=C(Nc1ccc(N2CCOCC2)cc1)C1CC1 | 0 |

| Structure (SMILES) | inhibition [%] |
| --- | --- |
| CCC1C(=O)N=C(SCC(=O)Nc2cccc3ccccc23)NC1=O (stereo not given) | 0 |
| O=c1[nH]c(NCc2ccccc2)nc2c1CCCC2 | 0 |
| COc1cccc(-c2cc(C(=O)N3CCCc4ccccc43)no2)c1 | 0 |
| COc1ccc(OCCOC(=O)c2cccc(-n3cnnn3)c2)cc1 | 0 |
| COc1ccc(C2CC(=O)c3cnc(NC(=O)c4ccccc4OC)nc3C2)c(OC)c1 (stereo not given) | 8 |
| COCc1cc(C)nc(SCC(=O)Nc2cccc(C)c2C)c1C#N | 5 |
| O=C(O)c1ccc(NC(=O)c2cccs2)cc1 | 0 |
| Cn1c(C(=O)Nc2ccc3c(c2)OCO3)cc2c(=O)n(C)c3ccccc3c21 | 0 |
| O=C(NCCc1ccccc1)C1CCN(S(=O)(=O)N2CCC3(CC2)OCCO3)CC1 | 4 |
| COc1ccc(OC)c(CNC(=O)CCN2C(=O)COc3ccccc32)c1 | 5 |
| CCCCn1nc(C(=O)N2CCc3ccccc32)c2ccccc2c1=O | 6 |
| COc1ccc(C(=O)N2CCSC2=S)cc1OC | 0 |
| Cc1ccc(NC(=O)CN(C)S(=O)(=O)c2cccc3nsnc23)cc1Cl | 1 |
| Cn1c(=O)c2c(nc3sccn32)n(C)c1=O | 0 |
| COc1ccc(N2C(=O)C(Cl)=C(Nc3c(C)n(C)n(-c4ccccc4)c3=O)C2=O)cc1 | 5 |
| COC(=O)Cc1c(C)nc2nc(-c3ccccc3)[nH]n2c1=O | 0 |
| O=C(NC(NC1CCS(=O)(=O)C1)C(=O)c1cccs1)c1ccccc1 (stereo not given) | 1 |
| Cn1c(=N)c(S(=O)(=O)c2ccc(Cl)cc2)cc2c(=O)n3ccccc3nc21 | 0 |
| COC(=O)c1ccccc1NC(=O)c1ccc(-c2ccccc2F)o1 | 0 |
| c1ccc2c(NC3CCCC3)nnc(NC3CCCC3)c2c1 | 0 |
